Only some compounds are listed: those with a hit (about 2.3% of all), similar ones and a draw of the others.
M1 PAM – potentiates human M1 receptor response to acetylcholine; P11229; CHO-K1 hM1, Fluo-8 calcium fluorescence, ACh EC20; 0% = ACh EC20, 100% = maximal ACh; activation, % at 3 µM; 360,000 tested, 0.088% active; in the data active means activation above about 19%, passing the limit was not always enough
Target sequence (P11229 whole entry, looked up): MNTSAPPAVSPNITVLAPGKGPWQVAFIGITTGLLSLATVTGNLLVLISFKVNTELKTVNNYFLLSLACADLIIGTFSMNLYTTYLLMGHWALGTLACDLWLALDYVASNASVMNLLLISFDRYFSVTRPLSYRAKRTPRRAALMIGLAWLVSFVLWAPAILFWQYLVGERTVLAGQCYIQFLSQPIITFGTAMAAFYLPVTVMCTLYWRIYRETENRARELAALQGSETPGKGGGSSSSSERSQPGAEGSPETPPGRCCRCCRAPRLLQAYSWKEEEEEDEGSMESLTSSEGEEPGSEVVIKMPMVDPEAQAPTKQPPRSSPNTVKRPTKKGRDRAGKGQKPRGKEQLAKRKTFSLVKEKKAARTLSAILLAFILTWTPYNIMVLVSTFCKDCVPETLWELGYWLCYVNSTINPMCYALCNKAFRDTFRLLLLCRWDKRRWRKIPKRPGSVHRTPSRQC
CHRM1 antagonist – antagonists of human M1 muscarinic receptor; P11229; CHO-K1 hM1, Fluo-8 calcium fluorescence, ACh EC80 antagonist; inhibition, % at 3 µM; 360,000 tested, 1.3% active;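 active means percent inhibition above its own plate's cutoff, namely the mean of that plate's compound wells plus 3 SD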;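 further: peak over basal fluorescence ratio during 140 s after agonist addition; 0% = ACh EC80 plus DMSO and 100% = DMSO alone without agonist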
CHO-K1 Ca PAM – nonselective activator or artifact in parental CHO-K1 calcium assay; ATP EC20, Fluo-8 calcium fluorescence; 0% at ATP EC20, 100% at ATP max; activation, % at 3 µM; 360,000 tested, 0.02% active;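 active means activation above the run cutoff, the mean activation of all test compounds plus 3 SD, cut at about 40% in these data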;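 further: peak over basal fluorescence ratio in a 140 s read after ATP addition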
M1 ag parental – counter-screen for M1 agonists: effect in parental CHO-K1 cells | activation, % at 3 µM | AID 602248 | Fluo-8 calcium fluorescence; scaled to maximal ATP response, vehicle zero | 360,000 tested, 0.48% active; in the data active means activation above about 15%;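 further: untransfected CHO-K1 host cells lacking M1 receptor as counterscreen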
CHRM1 agonist – activates human CHRM1 receptor | P11229 | activation, % at 3 µM | 360,000 tested, 0.33% active | CHO-K1 hM1, Fluo-8 calcium fluorescence, agonist mode; 0% DMSO, 100% acetylcholine EC100;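 active means activation above the run's mean compound activation plus 3 SD, cut at about 16% in these data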;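 further: peak over basal fluorescence ratio within a 140 s kinetic read after compound addition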
CHO-K1 Ca antag – nonselective inhibitor or artifact in parental CHO-K1 cells; AID 602250; 360,000 tested, 0.6% active; ATP-induced calcium, Fluo-8 fluorescence; inhibition, % at 3 µM;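 active means inhibition above a per-plate cutoff, the plate's mean sample inhibition plus 3 SD, cut at about 24% in these data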;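 further: 0% = DMSO plus EC80 ATP and 100% = DMSO alone without ATP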
Starred values were filed as active, the others as inactive.

SMILES	M1 PAM	CHRM1 antagonist	CHO-K1 Ca PAM	M1 ag parental	CHRM1 agonist	CHO-K1 Ca antag
C#Cc1cccc(Nc2nc(NCCOC)nc3ccsc23)c1	-22.2	22.1	-1.9	10.6	1.8	-0.4
CN1OC[C@@H]2CN(S(=O)(=O)c3cccc4ccccc34)[C@H](c3ccc(-c4ccccc4)cc3)C[C@@H]21	25.0*	-34.4	7.0	-0.1	5.1	-10.6
Cc1ccc(OCc2cn3cccnc3n2)cc1	1.4	0.4	-4.0	95.3*	-4.6	67.0*
Nc1c(-c2cccc([N+](=O)[O-])c2)nc2ccccn12	-0.9	-4.5	-6.3	-0.1	-7.0	9.1
O=C(NCc1ccc(Cl)cc1)c1ccc(Cl)cc1[N+](=O)[O-]	11.2	-16.2	7.6	0.1	-1.1	-2.5
CC(C)(C)C(=O)Nc1nc(-c2ccc3c(c2)OCO3)cs1	2.9	4.6	-13.2	15.4*	0.8	-1.2
COc1cc(CC(=O)OCc2ccccc2F)cc(OC)c1OC	7.7	-12.0	2.2	1.7	3.8	-11.5
COc1cc(N/C(=N/S(=O)(=O)c2ccccc2)c2ccccc2)ncn1	-1.4	7.5	-6.0	-0.3	-2.9	25.0*
Cc1cc(SCC(=O)NCC2CCCO2)nc2ccccc12 (stereo unspecified)	3.4	0.6	-4.7	6.0	1.6	4.9
CC(=O)c1cccc(CN2CCC(C(=O)Nc3ccc(Oc4cccnc4)cc3)CC2)c1	-11.6	29.5*	-27.6	1.2	-6.2	11.9
CC(O)(c1ccc(F)c(F)c1)c1nc(-c2ccncc2)cs1 (stereo unspecified)	-5.1	3.9	-12.8	5.2	-3.4	12.8
O=C(Cn1cnc2ccccc21)N/N=C/C(Br)=C/c1ccccc1	1.8	5.7	23.2	5.0	-5.7	-7.5
CCn1c(=O)c(C(=O)NNC(=O)c2ccccc2)c(O)c2ccccc21	2.4	-6.1	-7.5	19.1*	10.6	2.5
COc1ccccc1CN(C)C(=O)c1cc(C)nc2ccccc12	-0.2	-4.4	12.1	4.1	-1.6	-8.9
O=C(NCCN1CCN(S(=O)(=O)c2ccc(F)cc2)CC1)C(=O)NCc1ccccc1	2.0	-1.6	0.1	3.4	-4.2	24.0*
Cn1c(CN2CCCC2)nc2cc(NC(=O)c3ccco3)ccc21	1.6	-0.4	0.7	0.1	-7.3	-2.9
[O-]/C(=C(\C(=S)Nc1cccc2ccccc12)[n+]1ccccc1)c1ccc(Cl)s1	4.5	-0.9	3.8	0.0	-7.8	0.5
CCCCc1nc(NCCN2CCOCC2)c(C#N)c2c1COC(C)(C)C2	13.2	-20.1	-5.7	-0.1	2.4	24.8*
O=[N+]([O-])c1cc(-c2ccn[nH]2)ccc1Cl	9.6	-7.1	20.9	1.9	-9.3	-6.5
O[C@@H]([C@H](O)[C@H](O)CBr)[C@H](O)CBr	4.0	-29.5	16.0	-0.4	-0.6	-1.6
O=[N+]([O-])/C(C(=C(Cl)Cl)N1CCN(Cc2ccccc2)CC1)=C1\NCCN1Cc1ccc(Cl)nc1	-33.2	42.9*	-2.0	1.3	-13.4	3.0
COc1ccc(CN2CCN(C(=O)CCC(=O)Nc3nnc(CC(C)C)s3)CC2)cc1F	-17.2	24.5	-15.7	6.6	-1.8	2.9
CCc1noc(C)c1C(=O)Nc1nc(-c2ccc(OC)cc2)cs1	-18.7	36.6*	-16.7	3.4	-2.0	4.3
COc1ccc(NS(=O)(=O)c2ccc(N3CCOCC3)c(N)c2)cc1	-14.4	30.9*	-7.1	13.0	5.9	13.2
COc1ccccc1C(=O)NC(=O)COC(=O)CN1C(=O)NC2(CCCCC2C)C1=O (stereo unspecified)	2.9	-9.8	-13.1	0.2	-2.5	16.8
SMILES	M1 PAM	CHRM1 antagonist	CHO-K1 Ca PAM	M1 ag parental	CHRM1 agonist	CHO-K1 Ca antag
CCN1C(=O)C(=O)N(CC(=O)c2[nH]c(C)c(C(C)=O)c2C)C1=O	0.8	2.1	-0.7	0.3	-2.6	-4.0
COc1cc(/C=C(\C#N)c2nc3ccccc3o2)ccc1O	-15.0	40.4*	-21.0	45.3*	35.4*	30.3*
Cc1occc1C(=O)N1CCCC(CCC(=O)NCc2ccc(F)c(F)c2)C1 (stereo unspecified)	11.3	-6.5	10.8	0.7	-5.7	-13.3
Cc1cc(NC(=O)CCC(=O)N(CC(=O)NCC2CCCO2)c2ccc(C)c(C)c2)no1 (stereo unspecified)	5.9	-5.4	17.6	1.1	-7.9	-16.7
c1ccc(CNc2nc(NCc3ccccc3)c3sccc3n2)cc1	-31.4	55.7*	-12.4	27.5*	32.0*	13.7
Nc1ccc(/C=C/C(=O)c2cccs2)cc1	-3.4	11.5	-0.3	22.1*	14.4	9.7
Cc1nc2c(OCC(=O)c3ccc(F)cc3)cccn2c1N(C)Cc1cccs1	-0.4	-13.1	17.1	0.8	-6.0	-10.1
CC(=O)CC(=O)Nc1ccn(-c2ccccc2)n1	-3.5	16.0	-9.4	-0.3	2.6	27.2*
CC1CCN(CCCNC(=O)C2CCC(CNS(=O)(=O)c3cccc4nsnc34)CC2)CC1 (stereo unspecified)	-23.1	65.0*	-2.6	0.5	-6.0	-1.6
CC(C)(C)c1ccc(CC(=O)N2CCC2(C)C(=O)Nc2ccc3[nH]ncc3c2)cc1 (stereo unspecified)	-12.2	10.5	-0.7	9.7	2.8	2.5
Cn1c(=O)n(C)c2cc([N+](=O)[O-])c(N3CCN(S(=O)(=O)c4ccc5ccccc5c4)CC3)cc21	5.4	-3.9	11.9	0.6	-0.3	-14.5
Cc1ccc(S(=O)(=O)N2CCN(C(=O)C3CCN(c4ncnc5sc(C)c(C)c45)CC3)CC2)c(C)c1	28.8*	-20.2	9.7	-0.3	0.9	-12.6
O=C(CSc1nc2[nH]ncc2c(=O)[nH]1)Nc1ccc(Cl)cc1	4.9	-18.8	6.1	1.4	-3.0	-7.5
O=S(=O)(NC1=NCCCCC1)c1ccc(F)cc1	7.3	-0.9	6.9	0.6	-3.1	-4.0
COc1cc(C)c(Br)cc1S(=O)(=O)NCCCN1CCOCC1	-1.7	1.2	5.3	19.8*	-5.4	5.9
CCCCNC(=O)CSc1nc2cc3c(cc2c(=O)n1CCC(=O)NCCc1ccc(OC)c(OC)c1)OCO3	4.0	-3.2	22.1	0.2	-7.1	-17.0
CCN(CC)C(=O)C1=C(C)N(CCC2=CCCCC2)C(=O)C(CC(=O)NCC2CCCCC2)C1 (stereo unspecified)	-4.3	9.5	-13.1	-0.6	-7.6	24.7*
O=C(OCc1ccccc1)N1CCC2CC1c1cc(N3CCCCC3)ccc12 (stereo unspecified)	-27.8	34.2*	13.4	0.1	-10.9	-11.0

Assay outcomes as filed in PubChem BioAssay.
